# Results: PubChem BioAssay (EPA / NIEHS)
# “And” between values parts separate entries of the source, which are not always exact repeats. Equal values may be shown once. Records with an inconclusive call do not appear. Where a structure was tested more than once in an assay, its records may differ in their call. The source made the active and inactive calls. Rule for the calls: active = hit-call score of the fitted dose curve at least 0.9, where 1 is the maximum; inconclusive = response in the unintended direction; inactive = score below 0.9.
# Experiment: CCTE_Shafer_MEA_dev_AB: CCTE's Alamar Blue Assay for Cytotoxicity in the Neural Network Formation Assay, Shafer Lab (AID 2284083);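 note: twelve days of exposure from plating with re-dosing on DIV 5 and 9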
# Protocol: CCTE_Shafer_MEA_dev assay is conducted using Axion Biosystems 48 well microelectrode array (MEA) plates and Maestro recording system. Each well of the MEA plate contains a grid of 16 microelectrodes embedded in the culture surface. Electrically active cells, such as neurons, can be cultured over the electrodes, and electrical activity in these cells can be recorded extracellularly. The spontaneous firing of neurons is captured from each electrode on a microsecond timescale providing both temporally and spatially precise data. […] The CCTE_Shafer_MEA_dev assay uses primary cultures of rat cortical neurons. Recordings are made on days post-plating 5, 7, 9 and 12. As these cultures mature over time, neural networks develop functional activity and form cohesive networks in which electrical activity can be highly coordinated. CCTE_Shafer_MEA_dev_AB is 1 of 19 assay components of the CCTE_Shafer_MEA_dev assay. It measures the resazurin reduction using fluorescence.Data from the assay component CCTE_Shafer_MEA_dev_AB was analyzed into 1 assay endpoint. This assay endpoint, CCTE_Shafer_MEA_dev_AB, was analyzed in the positive analysis fitting direction relative to DMSO as the negative control and baseline of activity. Using a type of viability reporter, loss-of-signal activity can be used to understand cell viability.
# On the day prior to culture, each well was coated thoroughly with 150 uL of 0.05% polyethyleneimine (PEI, Sigma Cat P3143) in 50 mM HEPES (Sigma Cat H7523) at a pH of 8. The plate was incubated at 37C for one hour. PEI was rinsed out with 500 uL of sterile water three times. Plates were stored at 4C until the day of culture. This culture was plated at a seeding density of 1.5 x 10^5 cells/well on a 48-well MEA plate, prepared as described above. Cells were administered via a 25 uL media/laminin ([…]; Sigma Cat L2020-1MG) drop directly onto the microelectrode array, as adding the cells with the laminin results in better attachment than pre-coating with laminin. After 2 hours, an additional 475 uL of cortical media was added and the cells returned to the incubator. Exposure starts at day 0 of plating and is continued over twelve days of network development until the experiment is terminated. Cells are fed with fresh medium on DIV 5 and 9, following the recordings on those days. The entire volume of media in the well is exchanged and any vehicle or compound treatment is renewed. Complete details are found in OP-NHEERL/ISTD/SBB/TJS/2015-03-r0 (available on request, email shafer.tim@epa.gov). Measurement of the electrical activity is non-invasive, and recordings can be made from the same plate over multiple different days of the culture. In cortical neurons, this allows for the measurement of extracellular action potentials over the period during which networks form in the MEA plate.
SMILES,AC50,outcome
CCOP(=S)(OCC)SCSC(C)(C)C,18.7 µM (active) and 82.5 µM (active),
CO/C=C(/C(=O)OC)c1ccccc1COc1cccc(C(F)(F)F)n1,856 nM (active) and 1.12 µM (active),
ClC1=C(Cl)[C@]2(Cl)[C@@H]3[C@@H](Cl)[C@H]4O[C@H]4[C@@H]3C1(Cl)C2(Cl)Cl,23.9 µM (active),
CCC(C)(c1ccc(O)cc1)c1ccc(O)cc1,,inactive
NS(=O)(=O)C(F)(F)C(F)(F)C(F)(F)C(F)(F)C(F)(F)C(F)(F)C(F)(F)C(F)(F)F,24 µM (active),inactive
ClC1=C(Cl)[C@]2(Cl)[C@@H]3[C@@H]4C[C@@H]([C@H]5O[C@@H]45)[C@@H]3[C@@]1(Cl)C2(Cl)Cl,22.4 µM (active),
Oc1ccc(C(c2ccc(O)cc2)(C(F)(F)F)C(F)(F)F)cc1,16 µM (active),inactive
C=CC(N)=O,,inactive
Clc1ccc(C(c2ccccc2Cl)C(Cl)(Cl)Cl)cc1 (centres undefined),6.13 µM (active),
O=S(=O)(O)C(F)(F)C(F)(F)C(F)(F)C(F)(F)C(F)(F)C(F)(F)F,,inactive
ClC(Cl)=C(c1ccc(Cl)cc1)c1ccc(Cl)cc1,6.02 µM (active),
c1cc2ccc3cccc4ccc(c1)c2c34,,inactive
